Measured values reported in PubChem BioAssay (NCATS).
Values joined by “and” are separate entries in the source; they are usually repeats but may differ in a detail not shown here. Identical values can stand only once. Inconclusive results are not listed. Where a call stands in place of a potency, no number is given. More than one record can exist for a structure, and the calls need not agree. Active and inactive are the calls of the source. Unless noted, the call rests on the fitted dose curve; in most records, active means well fitted curve in the direction sought with a large enough effect; inconclusive means small, poorly fitted or top-dose-only effect, or another doubt; inactive means no such curve, though single readings can be large; an effect the other way counts as inactive or inconclusive.

What was measured:
[1] = target: Cytochrome P450 1A2 (Homo sapiens) (UniProt P05177); assay: p450-cyp1a2 (AID 410; calls by dose curve; further: potency means the concentration at half of the fitted maximal effect); settings: recombinant CYP1A2, luciferin-ME demethylation, luminescence; series mostly up to 57 µM
Outline: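 Luminescent readout of luciferin formed from Luciferin-ME by human CYP1A2; data normalized against complete inhibition by 57 uM furafylline. Enzyme 20nM, substrate 100uM at Km, 100mM KPO4 buffer, 60 min reaction at room temperature.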

[2] = target: Glucocorticoid receptor (Homo sapiens) (UniProt P04150); assay: GR-GFP Redistribution (AID 450;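 active means compounds whose dose series gives a full or clear partial fitted curve of increased nuclear translocation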; further: potency means the concentration at half of the fitted maximal effect); settings: U2OS GR-GFP nuclear translocation, laser cytometry, 2 h
[3] = target: Glucocorticoid receptor (Homo sapiens) (UniProt P04150); assay: GR-EFC Redistribution (AID 451; calls by dose curve; further: potency means the concentration at half of the fitted maximal effect); settings: CHO-K1 GR-EFC translocation, beta-gal luminescence, 2 h
Outline: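 Translocation of GR-ED fusion to nuclear EA restores b-gal, read by luminescence after 1 h room-temperature detection. Engineered CHO-K1 biosensor cells, 1,000/well, exposed 2 h at 37 C to titrations up to 46 uM final.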

[4] = target: Mitogen-activated protein kinase 10 (Mus musculus) (UniProt Q61831); assay: JNK3 AlphaScreen Assay (AID 530; active means well fitted curve in either direction with a large enough effect, not every such curve was filed as active;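 further: kinase came from lysate of stimulated human HepG2 cells; signal reports phosphorylation of biotinylated GST-cJun 1-79 at Ser73 with 10 µM ATP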); settings: JNK3 lysate, c-Jun phosphorylation; series mostly up to 57.1 µM
Outline: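 Compound titrations were preincubated 15 minutes at room temperature with substrate, antibody and pre-activated JNK3-containing HepG2 lysate. Reactions were started with 10 uM ATP and stopped with EDTA-containing bead buffer for AlphaScreen detection.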

[5] = target: 3',5'-cyclic-AMP phosphodiesterase 4B (Homo sapiens) (UniProt Q07343); assay: qHTS Assay for Inhibitors of PDE-IV (AID 607; active means well fitted activation curve with a large enough effect in the main read-out, with a control signal flat, not every such curve was filed as active); settings: HEK293 ACTOne CNG channel cells, membrane potential fluorescence; series mostly up to 22.9 µM
Outline: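 Live HEK293 cells with a modified cyclic nucleotide-gated (CNG) channel report intracellular cAMP via membrane-potential dye fluorescence (ex 535/em 590 nm). Endogenous PDE-IV was targeted. Compounds were tested at up to 22.9 uM final; RO 20-1724 100 uM served as control.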

[6] = target: Ubiquitin carboxyl-terminal hydrolase 1 (Homo sapiens) (UniProt O94782); assay: Inhibitors of USP1/UAF1: Pilot qHTS (AID 504865); settings: purified USP1/UAF1, Ub-rhodamine cleavage fluorescence; series mostly up to 114 µM;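 further: rhodamine fluorescence freed from ubiquitin-rhodamine substrate followed over time; top concentration of the series differs between compounds; nearly all actives have a fitted effect of over 35% in size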
Outline: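 Enzyme-free wells gave the negative control, while test wells held 1nM USP1/UAF1 preincubated with compound for 15 min at room temperature. Ub-Rho at 150nM final started the reaction, and fluorescence at 480/540 nm was recorded kinetically.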

[7] = target: DNA dC->dU-editing enzyme APOBEC-3G (Homo sapiens) (UniProt Q9HC16); assay: qHTS for inhibitors of Vif-A3G interactions: Validation (AID 588379); settings: Vif-A3G protein interaction assay; series mostly up to 46.1 µM
Outline: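 HeLa cells stably expressing Vif and A3G-eYFP, 700 cells/well, incubated overnight at 37 deg C, then exposed to compound overnight at 37 deg C. Inhibition of Vif-mediated degradation read as increased yellow fluorescence (Ex 488/Em 500-530) by laser-scanning cytometry.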

[8] = test system: Zika virus NS2B-NS3 protease; assay: Primary screen GU AMC qHTS for Zika virus inhibitors (AID 1347154); settings: Zika NS2B-NS3 unlinked protease, AMC fluorogenic substrate; series mostly up to 54.1 µM; further: nearly all actives have a fitted effect of over 70% in size
Outline: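 Fluorogenic AMC-substrate cleavage by noncovalent NS2B-NS3 protease complex (25 nM, pH 8.0 Tris buffer with Tween 20) followed for 15 minutes at room temperature (~20% conversion). Percent inhibition from ex340/em450 signal change, fitted by 4-parameter Hill equation.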

[9] = Primary qHTS for small molecule stabilizers of the endoplasmic reticulum resident proteome: Secreted ER Calcium Modulated Protein (SERCaMP) assay (AID 1508630); settings: SH-SY5Y GLuc-SERCaMP (Gaussia luciferase released on ER calcium loss) secretion, thapsigargin, luminescence; series mostly up to 38.4 µM
Outline: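 GLuc-SERCaMP-expressing SH-SY5Y cells, pretreated 16 h with compound, are challenged with thapsigargin to empty ER calcium stores; after 4 h, coelenterazine is added directly to the medium and luminescence is imaged.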

[10] = target: Lysosomal acid glucosylceramidase (Homo sapiens) (UniProt P04062); assay: Glucocerebrosidase-p2 (AID 348; in the data active means potency below about 10 µM; further: potency means the concentration at half of the fitted maximal effect); settings: purified GBA, blue fluorogenic substrate, 40 min
Outline: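 Compounds titrated from 0.6 nM upwards against 0.2 nM enzyme in pH 5.9 citric acid/KH2PO4, taurocholate, tween-20; blue fluorogenic substrate 80 uM, 40 min room temperature, stopped and read Ex 365/Em 440 for AC50.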

[11] = AP1 Signaling Pathway (AID 357; active means well fitted curve in either direction with a large enough effect, not every such curve was filed as active;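 further: ME-180 reporter cells stimulated with EGF at its EC50 level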); settings: ME-180 AP-1-bla reporter, EGF-induced, beta-lactamase ratio, 5 h; series mostly up to 38 µM
Outline: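 Cells are seeded overnight, exposed to compound titrations and an EC50 level of EGF for 5 hours at 37 °C, then loaded with CCF4 dye for 2.5 hours. Beta-lactamase activity under the AP-1 element is read as a blue/green ratio.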

[12] = NFAT Signaling Pathway (AID 444; active means well fitted curve in either direction with a large enough effect, not every such curve was filed as active;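 further: carbachol stimulus at about its EC50 of 1 µM final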); settings: Jurkat NFAT-bla M1, carbachol, beta-lactamase ratio, 5 h
Outline: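 Read-out: CCF4 FRET ratio (460 nm/530 nm) after 1 h RT dye loading, used for %activity and AC50 from titration series. Cells: Jurkat NFAT-β-lactamase/M1 line, treated with compound plus 1 uM carbachol for 5 h, 37 °C.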

[13] = Stat Signaling Pathway (AID 446; active means well fitted curve in either direction with a large enough effect, not every such curve was filed as active;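 further: ME-180 cervical cancer cells given 40 pM IL-6 alongside compound; SIE-controlled beta-lactamase reporter measured as 460/530 nm FRET emission ratio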); settings: ME-180 (cervical carcinoma) SIE beta-lactamase reporter, IL-6 stimulated, 5 h; series mostly up to 38 µM
Outline: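 IL-6/STAT signaling read in ME-180 cells via an SIE beta-lactamase reporter. Stimulus was 40 pM IL-6 (its AC50) for 5 hrs, so both activation and inhibition register.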

[14] = target: Cytochrome P450 2C9 (Homo sapiens) (UniProt P11712); assay: qHTS Assay for Inhibitors and Substrates of Cytochrome P450 2C9 (AID 883); settings: recombinant CYP2C9, luciferin-H luminescence, 60 min; series mostly up to 57.1 µM; further: potency means the concentration at half of the fitted maximal effect; nearly all actives have a fitted effect of over 60% in size
Outline: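 Inhibition of CYP2C9 is scored as loss of luminescence, with 57uM sulphaphenazole defining 100% inhibition. Substrate Luciferin-H is used at 100uM, equal to its KM; enzyme at 10nM in 25mM KPO4, 60 min at 37C with NADPH regeneration.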

[15] = target: Cytochrome P450 2C19 (Homo sapiens) (UniProt P33261); assay: qHTS Assay for Inhibitors and Substrates of Cytochrome P450 2C19 (AID 899); settings: recombinant CYP2C19, luciferin-H EGE luminescence; series mostly up to 57.1 µM; further: potency means the concentration at half of the fitted maximal effect; nearly all actives have a fitted effect of over 60% in size
Outline: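 5nM enzyme + 10uM Luciferin-H EGE (=KM), 50mM KPO4; cpd pin-transferred, 10 min 37C; NADPH regen, 60 min 37C; stopped w/ luciferin detection reagent, 20 min; luminescence. Normalized to 57uM ketoconazole (AC100).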

[16] = target: Cytochrome P450 3A4 (Homo sapiens) (UniProt P08684); assay: qHTS Assay for Activators of Cytochrome P450 3A4 (AID 885); settings: recombinant CYP3A4, Luciferin-PPXE luminescence, 60 min; series mostly up to 57.1 µM; further: nearly all actives have a fitted effect of over 65% in size
Outline: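 Quantitative HTS format: compounds preincubated with 20nM human CYP3A4 and Luciferin-PPXE substrate at KM, reaction started by NADPH regeneration, stopped after 60 min, luciferase luminescence read 20 min later.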

[17] = qHTS Assay for Identification of Small Molecule Antagonists for NFkB Signaling Pathway (AID 895; active means well fitted inhibition curve with a large enough effect in the signal ratio, with a control signal flat, not every such curve was filed as active; the % refers to the signal ratio); settings: NFkB beta-lactamase reporter cells, FRET ratio 460/530; series mostly up to 38.3 µM
Outline: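 Beta-lactamase reporter read-out (460 and 530 nm emission ratio, 405 nm excitation, 2 hrs substrate loading RT) after 5 hr stimulation with 10 pM TNF alpha in compound-treated NFkB-bla ME-180 cells in low-serum medium.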

[18] = qHTS Assay for Identification of Small Molecule Agonists for Thrombopoietin (TPO) Signaling Pathway (AID 917); settings: TPO signaling pathway reporter cells, agonist qHTS; series mostly up to 38.5 µM
Outline: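 IL-3-dependent murine pro-B Ba/F3 cells, stably transfected with human TPO receptor and GpIIb-promoter luciferase, are incubated 24 hrs at 37 C with test compound and 26 pM TPO; luciferase signal is read after 10 min at room temperature.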

[19] = target: Muscarinic acetylcholine receptor M1 (Rattus norvegicus) (UniProt P08482); assay: qHTS Assay for Antagonists of Acetylcholine Muscarinic M1 Receptor: Measurement of IP-One Response (AID 944); settings: CHO-M1 cells, IP-One HTRF, antagonist mode; series mostly up to 46.1 µM; further: nearly all actives have a fitted effect of over 75% in size
Outline: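 M1-CHO (rat), 2000 cells/well, overnight recovery; cpd 10 min; carbachol EC80 (200 nM), 30 min, HEPES buffer + 50 mM LiCl pH 7.4; IP-One HTRF, Ex 337, Em 620/665 nm.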

[20] = target: Pyruvate kinase (Leishmania mexicana) (UniProt Q27686); assay: qHTS Validation Assay for Inhibitors of Leishmania Mexicana Pyruvate Kinase (AID 945); settings: purified L. mexicana pyruvate kinase, enzyme activity, E451W mutant enzyme; series mostly up to 57.5 µM
Outline: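 Mutant LmPYK (E451W), 0.2 nM, plus 0.5 mM PEP and 0.1 mM ADP in 50 mM imidazole pH 7.2 containing 0.01% Tween 20 and 0.05% BSA. Incubated 1 h at room temperature; luminescence via PKLight, normalized to DMSO.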

[21] = target: Pyruvate kinase PKM (Homo sapiens) (UniProt P14618); assay: qHTS Assay for Activators of Human Muscle Pyruvate Kinase (AID 954; active means well fitted curve in the direction sought with a large enough effect, not every such curve was filed as active); settings: purified human muscle pyruvate kinase, luciferase-coupled luminescence, 1 h; series mostly up to 57.5 µM
Outline: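 Enzyme was run at intermediate activity so both inhibitors and activators could be detected. ATP formed from ADP and PEP by 0.1 nM human PKM2 during a 1 h room-temperature incubation was quantified by coupled luciferase luminescence.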

[22] = target: Alpha-galactosidase (Coffea arabica) (UniProt Q42656); assay: Counterscreen for Glucocerebrosidase Inhibitors: qHTS Assay for Coffee Bean alpha-Galactosidase at pH 4.5 (AID 957); settings: purified coffee bean alpha-galactosidase, fluorogenic substrate; series mostly up to 76.9 µM
Outline: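 Coffee bean alpha-galactosidase 2 nM, substrate 4-MU-alpha-Gal 80 uM, pH 4.5 citrate/Tween-20, 20 min RT. Cpd titration 0.7 nM–77 uM. Stop pH 10, fluorescence 365/440 nm; Hill-equation AC50.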

[23] = target: Alpha-galactosidase A (Homo sapiens) (UniProt P06280); assay: Counterscreen for Glucocerebrosidase Inhibitors: qHTS Assay for Human alpha-Galactosidase at pH 4.5 (AID 992); settings: purified enzyme, fluorogenic substrate; series mostly up to 76.9 µM
Outline: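 Read-out is 4-methylumbelliferone fluorescence (365 nm excitation, 440 nm emission) after a pH 10 NaOH/glycine stop. Reactions held 2 nM enzyme and 80 uM substrate at pH 4.5 for 20 min at room temperature.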

[24] = target: alpha-glucosidase (Oryza sativa, rice) (UniProt Q653V4); assay: Counterscreen for Glucocerebrosidase Inhibitors: qHTS Assay for Rice alpha-Glucosidase at pH 5.0 (AID 997); settings: rice alpha-glucosidase enzyme activity; series mostly up to 76.9 µM
Outline: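 Rice alpha-glucosidase (4 nM final) with 400 uM 4-methylumbelliferyl-alpha-D-glucopyranoside in citrate buffer pH 5.0, 20 min at room temperature, stopped at pH 10; fluorescence 365/440 nm, compounds 0.7 nM–77 uM, AC50 from Hill fits.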

[25] = target: Alpha-galactosidase (Coffea arabica) (UniProt Q42656); assay: Counterscreen for Glucocerebrosidase Inhibitors: qHTS Assay for Coffee Bean alpha-Galactosidase at pH 5.9 (AID 998); settings: coffee bean alpha-galactosidase enzyme assay; series mostly up to 76.9 µM
Outline: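 Compounds were titrated from 0.7 nM to 77 uM against green coffee bean alpha-galactosidase (2 nM) using 80 uM fluorogenic 4-methylumbelliferyl substrate. After 20 min at room temperature, reactions were stopped at pH 10 and read by fluorescence.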

[26] = target: Cytochrome P450 3A4 (Homo sapiens) (UniProt P08684); assay: qHTS Assay for Inhibitors and Substrates of Cytochrome P450 3A4 (AID 884); settings: recombinant CYP3A4, Luciferin-PPXE luminescence; series mostly up to 57.1 µM; further: potency means the concentration at half of the fitted maximal effect; nearly all actives have a fitted effect of over 50% in size
Outline: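 20 nM human CYP3A4 with 25 uM Luciferin-PPXE (at KM) in 200 mM KPO4, preincubated 10 min with compound; NADPH regeneration started a 60 min RT reaction. Luciferin detected by luminescence, normalized to 57 uM ketoconazole as full inhibition.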

Sequence of Cytochrome P450 1A2 (Homo sapiens) (P05177 whole entry, looked up): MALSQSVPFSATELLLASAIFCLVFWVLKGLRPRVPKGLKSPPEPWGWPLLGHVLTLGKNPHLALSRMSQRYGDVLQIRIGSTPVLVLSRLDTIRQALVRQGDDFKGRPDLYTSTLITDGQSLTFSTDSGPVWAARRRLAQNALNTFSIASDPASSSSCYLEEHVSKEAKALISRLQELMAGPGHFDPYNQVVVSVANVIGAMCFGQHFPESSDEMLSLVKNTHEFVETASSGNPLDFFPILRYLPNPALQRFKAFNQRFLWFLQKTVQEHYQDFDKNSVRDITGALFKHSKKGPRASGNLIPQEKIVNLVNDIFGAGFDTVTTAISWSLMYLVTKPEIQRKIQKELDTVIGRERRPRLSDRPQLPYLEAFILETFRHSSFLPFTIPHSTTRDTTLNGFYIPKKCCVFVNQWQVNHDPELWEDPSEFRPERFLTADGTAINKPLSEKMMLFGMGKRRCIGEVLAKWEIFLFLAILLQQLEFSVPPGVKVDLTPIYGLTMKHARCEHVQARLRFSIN
Sequence of DNA dC->dU-editing enzyme APOBEC-3G (Homo sapiens) (Q9HC16 whole entry, looked up): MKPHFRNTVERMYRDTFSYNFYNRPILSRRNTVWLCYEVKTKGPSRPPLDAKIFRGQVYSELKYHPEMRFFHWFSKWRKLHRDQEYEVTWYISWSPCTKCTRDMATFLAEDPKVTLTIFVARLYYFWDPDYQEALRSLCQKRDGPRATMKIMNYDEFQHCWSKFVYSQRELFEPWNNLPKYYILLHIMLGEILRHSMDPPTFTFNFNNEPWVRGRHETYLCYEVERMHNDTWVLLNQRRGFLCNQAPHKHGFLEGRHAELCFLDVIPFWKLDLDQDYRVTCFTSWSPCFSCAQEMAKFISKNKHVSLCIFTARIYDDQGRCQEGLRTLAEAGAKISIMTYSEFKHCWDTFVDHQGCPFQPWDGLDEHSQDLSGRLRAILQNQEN
Sequence of 3',5'-cyclic-AMP phosphodiesterase 4B (Homo sapiens) (Q07343 whole entry, looked up): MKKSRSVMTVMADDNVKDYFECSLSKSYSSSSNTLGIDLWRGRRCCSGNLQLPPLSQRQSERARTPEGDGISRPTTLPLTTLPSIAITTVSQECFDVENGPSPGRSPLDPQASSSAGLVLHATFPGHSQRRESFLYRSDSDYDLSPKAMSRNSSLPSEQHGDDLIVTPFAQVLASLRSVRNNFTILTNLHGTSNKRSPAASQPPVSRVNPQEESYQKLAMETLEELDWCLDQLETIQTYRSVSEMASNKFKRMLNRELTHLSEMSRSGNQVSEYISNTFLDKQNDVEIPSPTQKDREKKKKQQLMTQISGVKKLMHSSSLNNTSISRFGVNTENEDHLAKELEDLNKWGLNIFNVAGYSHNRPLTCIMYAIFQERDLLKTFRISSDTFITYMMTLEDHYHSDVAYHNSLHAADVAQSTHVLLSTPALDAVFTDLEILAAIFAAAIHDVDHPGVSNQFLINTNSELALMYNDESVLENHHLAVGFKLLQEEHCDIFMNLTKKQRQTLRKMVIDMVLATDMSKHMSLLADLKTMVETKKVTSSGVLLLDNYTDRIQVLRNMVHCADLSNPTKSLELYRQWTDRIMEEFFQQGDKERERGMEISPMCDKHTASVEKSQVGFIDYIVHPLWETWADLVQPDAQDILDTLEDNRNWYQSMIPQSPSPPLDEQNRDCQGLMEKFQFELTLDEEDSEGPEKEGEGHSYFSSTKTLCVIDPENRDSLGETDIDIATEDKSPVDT
Sequence of Cytochrome P450 3A4 (Homo sapiens) (P08684 whole entry, looked up): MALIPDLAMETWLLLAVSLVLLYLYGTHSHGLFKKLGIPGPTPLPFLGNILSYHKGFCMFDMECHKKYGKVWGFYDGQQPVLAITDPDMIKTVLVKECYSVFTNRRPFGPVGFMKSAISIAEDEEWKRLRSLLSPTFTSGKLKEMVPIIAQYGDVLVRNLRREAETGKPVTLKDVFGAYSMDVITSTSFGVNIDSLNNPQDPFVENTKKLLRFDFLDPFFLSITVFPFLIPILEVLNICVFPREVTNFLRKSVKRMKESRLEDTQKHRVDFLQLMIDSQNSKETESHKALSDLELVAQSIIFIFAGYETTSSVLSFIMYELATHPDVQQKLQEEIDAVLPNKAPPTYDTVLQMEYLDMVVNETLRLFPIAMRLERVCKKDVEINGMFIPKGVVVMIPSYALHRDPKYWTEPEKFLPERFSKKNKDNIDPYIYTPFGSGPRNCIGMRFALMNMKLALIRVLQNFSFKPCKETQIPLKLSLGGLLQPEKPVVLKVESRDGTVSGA
Sequence of Glucocorticoid receptor (Homo sapiens) (P04150 whole entry, looked up, the tested form may be a part): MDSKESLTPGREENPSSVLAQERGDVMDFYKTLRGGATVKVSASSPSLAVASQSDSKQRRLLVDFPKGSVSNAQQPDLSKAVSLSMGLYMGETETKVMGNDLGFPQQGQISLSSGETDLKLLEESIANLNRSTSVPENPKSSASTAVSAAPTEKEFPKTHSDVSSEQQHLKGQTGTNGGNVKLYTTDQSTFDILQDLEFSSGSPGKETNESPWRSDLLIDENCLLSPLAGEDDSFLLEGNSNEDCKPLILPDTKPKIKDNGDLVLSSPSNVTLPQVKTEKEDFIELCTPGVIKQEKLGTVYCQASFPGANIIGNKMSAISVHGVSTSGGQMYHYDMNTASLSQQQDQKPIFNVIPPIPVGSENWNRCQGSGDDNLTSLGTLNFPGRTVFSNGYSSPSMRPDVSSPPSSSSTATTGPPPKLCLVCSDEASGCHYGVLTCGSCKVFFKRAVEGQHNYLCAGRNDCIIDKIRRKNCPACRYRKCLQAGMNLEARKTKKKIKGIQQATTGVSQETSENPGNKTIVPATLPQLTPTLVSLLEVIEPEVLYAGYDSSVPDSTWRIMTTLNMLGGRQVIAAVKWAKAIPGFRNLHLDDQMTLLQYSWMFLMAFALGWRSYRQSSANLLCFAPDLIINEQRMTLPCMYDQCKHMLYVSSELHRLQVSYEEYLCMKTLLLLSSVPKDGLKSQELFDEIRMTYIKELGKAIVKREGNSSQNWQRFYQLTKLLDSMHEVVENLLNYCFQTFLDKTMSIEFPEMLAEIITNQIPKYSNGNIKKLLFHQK
Sequence of Ubiquitin carboxyl-terminal hydrolase 1 (Homo sapiens) (O94782 whole entry, looked up): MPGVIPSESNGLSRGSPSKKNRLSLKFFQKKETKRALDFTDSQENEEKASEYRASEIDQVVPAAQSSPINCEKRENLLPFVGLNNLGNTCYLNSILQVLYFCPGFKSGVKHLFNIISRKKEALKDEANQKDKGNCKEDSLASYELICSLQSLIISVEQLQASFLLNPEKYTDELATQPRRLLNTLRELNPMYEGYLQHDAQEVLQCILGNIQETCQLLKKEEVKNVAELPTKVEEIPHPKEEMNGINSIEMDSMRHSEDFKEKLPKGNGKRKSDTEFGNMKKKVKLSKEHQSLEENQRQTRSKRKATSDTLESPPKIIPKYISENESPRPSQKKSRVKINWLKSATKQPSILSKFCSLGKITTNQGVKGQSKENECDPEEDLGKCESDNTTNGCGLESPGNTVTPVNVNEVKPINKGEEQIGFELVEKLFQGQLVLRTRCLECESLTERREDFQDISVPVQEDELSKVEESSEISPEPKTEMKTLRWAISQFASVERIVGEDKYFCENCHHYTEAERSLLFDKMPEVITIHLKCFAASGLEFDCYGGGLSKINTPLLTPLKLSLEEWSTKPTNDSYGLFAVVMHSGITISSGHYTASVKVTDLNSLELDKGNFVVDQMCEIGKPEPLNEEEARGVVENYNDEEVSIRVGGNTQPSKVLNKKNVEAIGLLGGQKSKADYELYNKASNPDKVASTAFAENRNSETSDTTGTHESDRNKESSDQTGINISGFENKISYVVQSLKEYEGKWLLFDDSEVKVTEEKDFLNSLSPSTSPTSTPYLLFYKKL
Sequence of Alpha-galactosidase (Coffea arabica) (Q42656 whole entry, looked up): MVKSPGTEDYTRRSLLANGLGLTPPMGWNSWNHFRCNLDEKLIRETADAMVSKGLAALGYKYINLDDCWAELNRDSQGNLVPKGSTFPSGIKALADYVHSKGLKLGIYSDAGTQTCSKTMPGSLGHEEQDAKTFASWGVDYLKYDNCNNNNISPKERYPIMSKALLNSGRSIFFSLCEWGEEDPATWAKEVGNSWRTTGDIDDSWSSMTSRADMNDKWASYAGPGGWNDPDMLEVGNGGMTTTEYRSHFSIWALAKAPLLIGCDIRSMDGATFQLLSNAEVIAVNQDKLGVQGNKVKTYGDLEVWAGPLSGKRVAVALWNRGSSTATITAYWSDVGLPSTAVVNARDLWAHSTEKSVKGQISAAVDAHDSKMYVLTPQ
Sequence of Pyruvate kinase (Leishmania mexicana) (Q27686 2-499 E452W): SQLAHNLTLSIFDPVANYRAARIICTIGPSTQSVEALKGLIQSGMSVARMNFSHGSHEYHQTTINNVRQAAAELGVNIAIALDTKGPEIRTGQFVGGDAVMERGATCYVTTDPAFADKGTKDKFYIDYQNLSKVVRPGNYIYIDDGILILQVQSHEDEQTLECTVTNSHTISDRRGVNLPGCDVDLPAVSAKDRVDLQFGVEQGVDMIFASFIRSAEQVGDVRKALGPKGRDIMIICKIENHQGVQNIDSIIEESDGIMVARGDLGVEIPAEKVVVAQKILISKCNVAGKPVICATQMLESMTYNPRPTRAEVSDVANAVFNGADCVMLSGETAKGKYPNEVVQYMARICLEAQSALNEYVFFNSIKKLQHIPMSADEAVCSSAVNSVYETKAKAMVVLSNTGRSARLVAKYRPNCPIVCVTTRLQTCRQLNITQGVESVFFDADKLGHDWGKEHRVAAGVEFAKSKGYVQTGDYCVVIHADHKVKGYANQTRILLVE
Sequence of Alpha-galactosidase A (Homo sapiens) (P06280 whole entry, looked up): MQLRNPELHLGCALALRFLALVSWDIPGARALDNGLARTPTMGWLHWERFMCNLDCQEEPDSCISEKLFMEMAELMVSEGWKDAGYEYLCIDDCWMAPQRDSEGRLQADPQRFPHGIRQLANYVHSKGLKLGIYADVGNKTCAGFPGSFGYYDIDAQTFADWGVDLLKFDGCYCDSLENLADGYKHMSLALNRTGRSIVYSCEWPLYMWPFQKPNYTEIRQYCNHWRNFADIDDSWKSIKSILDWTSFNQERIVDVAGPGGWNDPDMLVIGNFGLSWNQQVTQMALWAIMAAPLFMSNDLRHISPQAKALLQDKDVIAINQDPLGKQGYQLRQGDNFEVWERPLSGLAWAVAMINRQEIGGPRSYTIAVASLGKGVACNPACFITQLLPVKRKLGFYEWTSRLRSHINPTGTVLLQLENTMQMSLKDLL

CC(=O)O[C@@H]1CN2CCC1CC2
Potency [1]: inactive | Potency [2]: > 46 µM (inactive) | Potency [3]: > 46 µM (inactive) | outcome [4]: inactive | Potency [5]: inactive | Potency [6]: inactive | Potency [7]: inactive | Potency [8]: inactive | Potency [9]: inactive

O=C1C2CCN(CC2)C1(CO)CO
Potency [10]: > 11.4 µM (inactive) | activity change, negative = inhibition [11]: 3.23% [at 7.69 µM] (inactive) | Potency [1]: inactive | activity change, negative = inhibition ([12]; at 7.69 µM (top of the series)): -7.28% (inactive) | activity, negative = inhibition [13]: 4.51% [at 7.69 µM] (inactive) | Potency [2]: > 46 µM (inactive) | Potency [3]: > 46 µM (inactive) and > 9.22 µM (inactive) | outcome [4]: inactive | Potency [5]: inactive | Potency [14]: 63.1 nM (active) | Potency [15]: 631 nM (active) | Potency [7]: inactive | Potency [8]: inactive | Potency [9]: inactive

COC(=O)N1CCN(C(=O)Cc2ccc(Cl)c(Cl)c2)[C@H](CN2CCCC2)C1
outcome [11]: inactive | Potency [1]: inactive | activity change, negative = inhibition ([12]; at 38 µM (top of the series)): -16% (inactive) | outcome [13]: inactive | Potency [2]: > 46 µM (inactive) and 1.28 µM (active) | Potency [3]: > 46 µM (inactive) | Potency [5]: inactive | Potency [16]: inactive | Potency [17]: inactive | outcome [18]: inactive | Potency [19]: inactive | outcome [20]: inactive | outcome [21]: inactive | outcome [22]: inactive | outcome [23]: inactive | outcome [24]: inactive | outcome [25]: inactive | Potency [7]: inactive | Potency [8]: inactive | Potency [9]: inactive

NC(=NCCc1ccc(I)cc1)SCCCc1cnc[nH]1
Potency [1]: 15.8 µM (active) | Potency [2]: > 46 µM (inactive) | outcome [4]: inactive | Potency [26]: 794 nM (active) | Potency [16]: inactive | Potency [6]: inactive | Potency [7]: inactive | Potency [8]: inactive | Potency [9]: inactive
